# Screening data as filed in PubChem BioAssay.
# The list is not random: actives were taken first. Their share in the collection is about 3.6%.
# Peg3 prom inh: Peg3 promoter activity inhibition; 1.7% of 360,000 active; inhibition, % at 20 µM; HeLa PEG-Prom luciferase reporter, luminescence, overnight;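 active = inhibition of at least 50% at 20 µM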
# CF NFkB block: cystic fibrosis NF-kB activation inhibition; inhibition, % at 5 µM; KKLEB NF-kB-GFP reporter, PAF-induced, GFP fluorescence overnight; 0.86% of 360,000 active; AID 588850;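 active = at least 50% inhibition at 5 µM, scaled per plate between neutral and stimulator controls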;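 note: PAF is a Pseudomonas aeruginosa culture filtrate used as stimulus; plate controls were PAF-stimulated DMSO wells for no effect and unstimulated DMSO wells for full effect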
# HSP90 inh: HSP90 refolding inhibition in rabbit reticulocyte lysate; luciferase refolding luminescence, 3 h; inhibition, % at 5.6 µM; 0.91% of 290,000 active;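 active = inhibition above the screen-wide mean plus 3 SD, computed separately per campaign, cut at about 16% in these data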;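 note: 0% = DMSO wells and 100% = 60 µM geldanamycin wells; inhibitors lower the luminescence because luciferase stays unfolded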
# LGR2 inh: Drosophila LGR2 receptor signaling inhibition; HEK293 LGR2, CRE-luciferase, bursicon-stimulated, 4 h; inhibition, % at 9.99 µM; 0.35% of 380,000 active;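 active = drop in luminescence signal, shown as inhibition above about 50% in the replicate tests, limit read from the data, passing the limit was not always enough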;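 note: agonist challenge used bursicon conditioned medium at about half maximal strength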
# Mdm2 MdmX PPI: human Mdm2/MdmX binding inhibition; SaOS-2 split-luciferase Mdm2/MdmX complementation, luminescence; inhibition, % at 8 µM; 3% of 330,000 active;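 active = inhibition of at least 50% at 8 µM in the primary screen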
# Target sequence (O15151 whole entry, looked up): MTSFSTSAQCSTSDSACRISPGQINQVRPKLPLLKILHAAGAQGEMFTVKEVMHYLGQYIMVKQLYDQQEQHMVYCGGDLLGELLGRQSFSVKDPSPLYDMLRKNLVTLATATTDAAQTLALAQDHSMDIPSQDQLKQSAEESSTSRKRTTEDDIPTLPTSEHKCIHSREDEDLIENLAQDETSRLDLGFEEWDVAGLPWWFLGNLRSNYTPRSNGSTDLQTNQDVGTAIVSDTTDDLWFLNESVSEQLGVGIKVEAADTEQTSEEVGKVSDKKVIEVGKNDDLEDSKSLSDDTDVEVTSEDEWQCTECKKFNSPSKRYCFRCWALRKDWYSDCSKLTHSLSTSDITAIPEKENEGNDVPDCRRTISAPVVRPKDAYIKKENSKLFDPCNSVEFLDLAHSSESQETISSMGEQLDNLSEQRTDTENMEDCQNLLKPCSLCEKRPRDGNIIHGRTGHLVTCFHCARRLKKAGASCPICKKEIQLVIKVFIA
# Target sequence (Q00987 whole entry, looked up): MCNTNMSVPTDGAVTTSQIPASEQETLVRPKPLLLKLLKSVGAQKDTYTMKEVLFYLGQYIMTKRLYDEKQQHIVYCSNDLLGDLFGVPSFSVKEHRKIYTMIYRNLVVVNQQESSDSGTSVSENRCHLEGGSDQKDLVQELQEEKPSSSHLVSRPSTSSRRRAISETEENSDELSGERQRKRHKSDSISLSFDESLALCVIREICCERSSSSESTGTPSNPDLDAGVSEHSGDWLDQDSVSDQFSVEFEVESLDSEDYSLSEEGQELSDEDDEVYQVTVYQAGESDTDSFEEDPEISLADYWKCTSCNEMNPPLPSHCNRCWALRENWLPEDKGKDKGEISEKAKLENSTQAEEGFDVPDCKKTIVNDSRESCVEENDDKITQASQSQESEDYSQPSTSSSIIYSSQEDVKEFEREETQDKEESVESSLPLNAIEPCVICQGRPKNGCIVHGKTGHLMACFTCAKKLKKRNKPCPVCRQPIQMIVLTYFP
# KKLEB tox: counter-screen for CF NF-kB inhibitors: cytotoxicity | KKLEB CF airway cells viability, ATPlite luminescence, overnight; hits give low values; cells stimulated with P. aeruginosa culture filtrate | activity change (cytotoxicity), % at 5 µM | 0.36% of 360,000 active;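 active = corrected activity change at or below -50% at 5 µM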
# CF NFkB conf: CF NF-kB inhibition confirmation, single concentration. shares compounds with CF NFkB block. KKLEB CF airway cells, PAF-induced NF-kB-GFP fluorescence, overnight. inhibition, % at 5 µM. 64% of 1,300 active. AID 602472; in the data active = inhibition above about 40%;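 note: stimulus PAF is a Pseudomonas aeruginosa filtrate and not platelet activating factor; plate controls were DMSO wells with stimulus for no effect and unstimulated DMSO wells for full effect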
# Starred values were filed as active, the others as inactive; x = no result shown; ! = a repeat was not active.
SMILES,Peg3 prom inh,CF NFkB block,HSP90 inh,LGR2 inh,Mdm2 MdmX PPI,KKLEB tox,CF NFkB conf
CC1(C)c2ssc(=S)c2-c2ccccc2N1C(=O)c1ccco1,21,13,-3,x,25,-11,x
O=C(Nc1ccc2c(c1)[C@H]1C[C@H](CC(=O)N3CCOCC3)O[C@@H](CO)[C@H]1O2)C1CCC1,x,x,x,12,x,x,x
Cc1ccc(S(=O)(=O)Oc2ccc(/C=N/NC(=O)c3nn(C)cc3[N+](=O)[O-])cc2)cc1,-50,51*,0,x,-33,-34,-57
COc1ccc(S(=O)(=O)c2c(O)c3ccc(C(=O)Nc4ccccc4Cl)cc3[nH]c2=O)cc1,6,76*,0,12,11,-19,69*
O=C(Nc1ccc(Cl)cc1)Nc1cc([N+](=O)[O-])ccc1F,-8,-9,-3,8,49,2,x
COc1ccc(NC(=O)Nc2ccc3c(c2)C(=O)N([C@@H](C)CO)C[C@@H](C)[C@@H](CN(C)S(=O)(=O)c2ccc(F)cc2)OCCCC[C@@H](C)O3)cc1,x,x,x,-2,x,x,x
O=C(Nc1ccccc1F)N[C@H]1CC[C@H](CCNC(=O)C2CCC2)O[C@@H]1CO,x,x,x,9,x,x,x
COc1ccc(C2CC(c3ccccc3)=NN2C(=O)COC(=O)c2ccc(S(C)(=O)=O)cc2)cc1 (stereo unspecified),8,55*,x,-6,20,20,46*
Cc1ccc(/C=[N+](\[O-])c2ccc(N(C)C)cc2)c2nsnc12,-158,68*,6,-63,-21,-24,-68
COCC(=O)N1[C@H](CO)[C@H](c2ccccc2C2=CCCC2)[C@@H]1C#N,x,x,x,-2,x,x,x
Fc1cccc(Cl)c1/C=N/Nc1c(Cl)cncc1Cl,-60,53*,-6,-2,44,-13,67*
COCCn1c(=NC(=O)c2sc3ccccc3c2Cl)sc2cc(S(N)(=O)=O)ccc21,10,55*,4,10,41,-46,24
C[C@@H]1CCCCO[C@@H](CN(C)S(C)(=O)=O)[C@H](C)CN([C@@H](C)CO)C(=O)c2cc(NC(=O)CCC(F)(F)F)ccc2O1,x,x,x,15,x,x,x
O=C(c1cccc(NS(=O)(=O)c2ccc(F)c(F)c2)c1)N1CCN(C(c2ccccc2)c2ccccc2)CC1,22,50*,0,x,-24,2,-4
NC(=O)c1cc2ccc(O)cc2oc1=Nc1ccccc1,-119,82*,10,x,x,-28,83*
C#CCN(C[C@@H]1[C@@H](OC(=O)NC2CCCC2)[C@@H](OC(=O)NC2CCCC2)Cn2c(=O)ccc(=O)n21)S(=O)(=O)c1ccc(C)cc1,96*,64*,x,66*,x,-24,12
COc1ccc(NC(=O)Nc2ccc3c(c2)[C@H]2C[C@H](CC(=O)N(C)C)O[C@H](CO)[C@H]2O3)cc1,x,x,x,-4,x,x,x
CC(=O)c1c(C)[nH]c(C(=O)OCC(=O)c2c(N)n(CC(C)C)c(=O)n(C)c2=O)c1C,9,-22,x,-5,45,-3,x
O=C(/C(=C/O)N=Nc1ccccc1)c1ccncc1,-6,-15,-1,x,20,3,x
O=C(Nc1nc2ccc(Cl)cc2s1)c1ccco1,-243,10,15,x,-177,-3,x
Cc1ccc(S(=O)(=O)N(C)C[C@H]2Oc3ccc(NC(=O)Nc4ccccc4)cc3C(=O)N([C@H](C)CO)C[C@H]2C)cc1,x,x,x,-7,x,x,x
CC(=O)Nc1ccc2c(c1)C(=O)N(C)[C@H]1CC[C@H](CC(=O)Nc3ccc(C)cc3)O[C@@H]1CO2,x,x,x,15,x,x,x
Cc1nn2cc(-c3ccc(-c4ccccc4)cc3)nc2s1,-195,-29,1,x,-96,-1,x
Cc1ccc(S(=O)(=O)CC(CN2CCCCC2)N2CCCCC2)cc1 (stereo unspecified),-93,53*,1,39,x,-3,57*
Cc1nn(-c2cccc(Cl)c2)c2nc(C(F)(F)F)[nH]c(=O)c12,42,54*,2,7,8,-1,44*
SMILES,Peg3 prom inh,CF NFkB block,HSP90 inh,LGR2 inh,Mdm2 MdmX PPI,KKLEB tox,CF NFkB conf
Cc1c2ccccc2nc2c(F)c(NCCO)c(F)c(F)c12,-108,-2,1,-29,-3,-7,x
O=C(C[C@@H]1C=C[C@H](NC(=O)Nc2ccc(C(F)(F)F)cc2)[C@H](CO)O1)NCc1ccccn1,x,x,x,0,x,x,x
CNC(=O)C[C@@H]1CC[C@H]2[C@@H](COc3ccc(NC(=O)C(C)C)cc3C(=O)N2C)O1,x,x,x,-4,x,x,x
COc1ccc(CCNC(=O)c2cccc([N+](=O)[O-])c2)cc1OC,7,62*,x,-2,-1,6,22
C[C@@H]1CN([C@@H](C)CO)C(=O)Cc2cc(NS(=O)(=O)c3cn(C)cn3)ccc2O[C@H]1CN(C)C(=O)Nc1cccc2ccccc12,x,x,x,15,x,x,x
CCOc1cc(/C=N\NC(=O)c2ccc(NC(=O)CC)cc2)ccc1OC(=O)c1ccccc1,71*,51*,-2,x,19,-34,9
C[C@H]1Cn2cnc(C(=O)Nc3cccc(Cl)c3)c2C(=O)N1,39,62*,x,14,x,14,91*
CCOC(=O)C1(C(=O)OCC)COC(=O)C1CN1Cc2cc3ccccc3nc2C1 (stereo unspecified),17,69*,x,-2,x,-2,74*
CCCNC(=O)Nc1ccc2c(c1)C(=O)N(C)[C@@H]1CC[C@@H](CC(=O)NCCCN(C)C)O[C@@H]1CO2,x,x,x,-22,x,x,x
CN(C)S(=O)(=O)c1ccc(N2CCCC2)c(C(=O)Nc2nc(-c3ccc(F)cc3)cs2)c1,15,10,1,11,38,-11,x
CN1C(=O)c2cc(NC(=O)c3ccc(Cl)cc3)ccc2OC[C@H]2O[C@@H](CC(=O)O)CC[C@H]21,x,x,x,21,x,x,x
Cc1ccc(-c2ccc(CN3C(C)C(=O)N(Cc4cn(CC5CCCCC5)nn4)CCS3(=O)=O)cc2)cc1 (stereo unspecified),12,76*,x,x,x,-24,40
Cc1ccc(NC(=O)CN(C)C(=O)Cn2ncc(Cl)c(Cl)c2=O)cc1,102*,68*,0,9,x,-5,38
CO[C@@H]1CN(C)C(=O)c2cc(NS(=O)(=O)c3ccc(Cl)cc3)ccc2OC[C@@H](C)N(C)C[C@H]1C,x,x,x,-2,x,x,x
CCC/C=C/c1ccc(CN2C(C(C)C)C(=O)N(Cc3cn(Cc4ccco4)nn3)CCS2(=O)=O)cc1 (stereo unspecified),21,52*,x,5,x,8,45*
O=C(NCc1ccc(F)cc1)C(c1ccccc1)N(C(=O)c1csnn1)c1ccccc1 (stereo unspecified),40,61*,0,-4,8,3,17
O=C(c1[nH]c(C(F)(F)F)nc1-c1ccccc1)N1CCN(c2c(Cl)cncc2Cl)CC1,12,64*,x,0,x,-8,57*
COc1ccc([N+](=O)[O-])c(C=CC(=O)c2ccccn2)c1,101*,91*,x,-5,x,-29,-59
